In PubChem BioAssay (NCI):
Compounds without any hit were thinned out: in the full panel of roughly 83,000, 20% have a hit.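 Negative percent growth values reflect cell death: -40 means 40% of the cells present at the start died, and -100 means all died.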 Values without a mark were called inactive. Activity calls are given as the source filed them. How the source made its calls: active means growth percent below 10; inactive means the rest.

Tests used:
Test in all cases: NCI-60 one-dose screen, 48 h (100 = growth as untreated, 0 = no growth, -100 = all killed)
Details in all cases: 10 µM unless noted
[1] = tested on: NCI-H23 lung
[2] = tested on: NCI-H226 lung
[3] = tested on: NCI-H322M lung
[4] = tested on: HOP-62 NSCLC
[5] = tested on: NCI-H460 lung
[6] = tested on: HOP-92 NSCLC
[7] = tested on: NCI-H522 lung
[8] = tested on: A549/ATCC NSCLC
[9] = tested on: 786-0 renal
[10] = tested on: COLO 205 colon
[11] = tested on: DU-145 prostate
[12] = tested on: K-562 leukemia
[13] = tested on: MALME-3M melanoma
[14] = tested on: MDA-MB-231 breast
[15] = tested on: RXF 393 renal
[16] = tested on: SF-268 CNS
[17] = tested on: SF-295 CNS
[18] = tested on: SF-539 CNS
[19] = tested on: UACC-257 melanoma
[20] = tested on: M14 melanoma

SMILES | growth [1] | growth [2] | growth [3] | growth [4] | growth [5] | growth [6] | growth [7] | growth [8] | growth [9] | growth [10] | growth [11] | growth [12] | growth [13] | growth [14] | growth [15] | growth [16] | growth [17] | growth [18] | growth [19] | growth [20]
Cc1ccc(-c2nc3nc(-c4ccccc4)nc(N4CCNCC4)c3o2)cc1 | -73.7% (active) | -68.6% (active) | -95.9% (active) | -92.9% (active) | -72.4% (active) | -73.5% (active) | -79.2% (active) | -84.5% (active) | -84.5% (active) | -92.4% (active) | -86.8% (active) | -71% (active) | -80.4% (active) | -79.3% (active) | -81.2% (active) | -67.2% (active) | -83.2% (active) | -93.4% (active) | -89.2% (active) | -84.7% (active)
O=C(/C=C(/C=C/c1cccc2[nH]ccc12)OB(F)F)/C=C/c1cccc2[nH]ccc12 | -34.8% (active) | -54.9% (active) | 0.979% (active) | -35.7% (active) | 0.502% (active) | -27.2% (active) | -71.4% (active) | -30.9% (active) | -60.1% (active) | -70.6% (active) | 2.94% (active) | -2.54% (active) | -26.9% (active) | -10.7% (active) | -87.2% (active) | 2.01% (active) | -49.5% (active) | -25.8% (active) | -47.3% (active) | -34.2% (active)
COc1ccc(C(=O)Nc2ncc(Cc3ccc(F)cc3)s2)cc1 | 30.7% | 40.9% | 34.6% | 28.7% | 6.59% (active) | 51.5% | -5.3% (active) | 23.3% | 27.8% | -16.2% (active) | 16.2% | 8.46% (active) | 60.2% | 29.6% | 7.03% (active) | 50.6% | 9.8% (active) | -9.59% (active) | 56% | 16.4%
O=C1NCCC12CCN(c1c(Cl)cncc1-c1ccc(O)cc1)CC2 | 100% | 83.9% | 103% | 112% | 104% | 114% | 78% | 94.6% | 100% | 105% | 108% | 97.9% | 117% | 102% | 87.9% | 82.5% | 101% | 83.7% | 86.7% | 114%
Oc1ccc(CN2CCC(N3CCCCC3)CC2)c2cccnc12 | 19% | 69.8% | 31.3% | 5.32% (active) | 9.43% (active) | -11.8% (active) | -1.28% (active) | 17.4% | 48.2% | 112% | 37.9% | 15.8% | 9.88% (active) | 15.2% | 29.6% | 38.9% | 38.4% | 22% | 21% | 30.3%
O=C(c1ccc(-c2nc(CSc3nc4ccccc4s3)no2)cc1)N1CCSCC1 | 52.9% | 68.4% | 100% | 75.9% | 69.6% | 66.4% | 19.7% | 52.1% | 90.6% | 87.8% | 81.9% | 36.6% | 66.3% | 64.6% | 110% | 77.1% | 40.6% | 80.3% | 35.7% | 79.9%
CCOC(=O)C1=C(NC)OCC1=O | 99.9% | 96.3% | 100% | 100% | 101% | 83.5% | 96.7% | 90.9% | 106% | 112% | 110% | 99% | 113% | 107% | 100% | 98.6% | 106% | 104% | 92.5% | 102%
O=[N+]([O-])c1ccc(N/N=C(/C(=N/Nc2ccc([N+](=O)[O-])cc2)c2ccccc2)c2ccccc2)cc1 | 82.5% | 97.5% | 81.1% | 76.6% | 46.2% | 107% | 50.8% | 90.9% | 103% | 87.3% | 9.75% (active) | 84.4% | 100% | 81.9% | 62.8% | 104% | 69.3% | 94.2% | 98.9% | 80.2%
CCOC(=O)CNP(=O)(OC[C@@H](Cc1ccccc1)NC(=O)c1cc2ccccc2s1)Oc1ccccc1 (stereo not given in full) | 81.1% | 93.2% | 93.3% | 85.3% | 72.7% | 69.3% | 71.7% | 64.8% | 89.7% | 87.2% | 88.8% | 19.4% | 69.3% | 77% | 84.4% | 85.6% | 88.5% | 78.9% | 81.2% | 59.6%
CN(C)c1ccc(Nc2cc(-c3cccc(OC(F)(F)F)c3)nc3ccc(N4CCCC4)cc23)cc1 | 27.2% | 103% | 46.3% | 61.3% | -70.9% (active) | 85.3% | 87.7% | -32.8% (active) | 2.11% (active) | 70.6% | 50.3% | -20.9% (active) | -90.4% (active) | 12.3% | 88.8% | -13.4% (active) | 108% | 91.6% | 14.1% | -76.3% (active)
CCC(C)N(c1ccc(Cl)cc1)c1nc(-c2ccc(Br)cc2)cs1 (stereo not given) | 88.6% | 93.1% | 91.4% | 90.9% | 98% | 94.4% | 89.2% | 95.6% | 96% | 112% | 108% | 92.4% | 97.5% | 88.6% | 121% | 97.1% | 105% | 101% | 103% | 95.6%
COc1ccc(C2c3sc4c(F)cccc4c3Oc3nc[nH]c(=O)c32)cc1 (stereo not given) | 78.4% | 66.6% | 68.6% | 79.5% | 82.7% | 59.4% | 80.1% | 88.8% | 91.8% | 108% | 98.2% | 72.2% | 94.4% | 72.7% | 72.3% | 82% | 88% | 77.4% | 105% | 91.4%
CCn1c(SCC(=O)c2ccc(Br)cc2)nnc1-c1ccncc1 | 105% | 99% | 110% | 109% | 108% | 114% | 96% | 106% | 114% | 114% | 103% | 91.5% | 105% | 106% | 113% | 96.5% | 101% | 99.3% | 107% | 108%
N#Cc1c(-c2ccc(Cl)cc2)nc(NN=Cc2cccc(O)c2)nc1N1CCOCC1 | 100% | 92.9% | 86.3% | 87.8% | 77.9% | 63.3% | 74.8% | 72.7% | 64.3% | 85.7% | 63.4% | 45.1% | 104% | 95.9% | 24.1% | 81.9% | 97.1% | 67.8% | 86.5% | 66.6%
O=C(NNc1nccc(Nc2ccc(S(=O)(=O)Nc3ccncc3)cc2)n1)c1ccccc1 | 5.18% (active) | 108% | 96.9% | 89.2% | 119% | 103% | 94.5% | 96.8% | 93.8% | 122% | 105% | 107% | 103% | 90.9% | 109% | 95.3% | 104% | 115% | 107% | 91.9%
